Inhibition data for 17 compounds are collected here from PubChem BioAssay.

Values without a mark were called inactive. No rule for the calls is given here.

The subject of this assay is Botulinum neurotoxin type F light chain protease (Clostridium botulinum). As to the kind of experiment: Botulinum neurotoxin type F light chain protease inhibition, multiplex microsphere flow cytometry, validation set (AID 588459). The following applies: multiplex microsphere protease substrate cleavage assay, at 10 µM, stronger effect = higher value. In general terms: A flow cytometer gives signals particle by particle.
Turning to `Cc1ccc(S(=O)(=O)Nc2ccc(S(=O)(=O)Nc3cc(C)nc(C)n3)cc2)cc1`, the inhibition (commonly the relative decrease from the control value, in per cent) was -1.8%.
For `Cc1ccc2[nH]c3c(c2c1)CN(C)CC3` the value was -2.8%; for `CN(C)c1ccc(Nc2c3c4c(cccc4n(C)c2=O)C(=O)c2ccccc2-3)cc1`, -13.5%; for `NS(=O)(=O)c1cc2c(cc1Cl)NC(CSCc1ccccc1)=NS2(=O)=O`, -4.8%.
Regarding `O=C(c1ccc(-c2ccccc2)c(F)c1)C1CCCN(C(=O)c2cncs2)C1` (configuration not stated), the inhibition was 0.6%.
Consider `COc1ccc(OCc2cccc(C(=O)NN)c2)cc1`, for which the inhibition was 0.1%.
In the case of `O=C1CC(c2ccc(O)cc2)Oc2cc(O)cc(O)c21` (configuration not stated), the inhibition is -2.6%.
For `CN(C)CCN(Cc1ccccc1)c1ccccn1` the value was 2.2%; for `O=C(NCCN1CCCCC1)c1c(O)c2ccccc2[nH]c1=O`, 3.5%; for `COc1cc2c(cc1OC)C(=S)NC(C)(C)C2`, 2.8%.
For `COc1ccc2c3c([nH]c2c1)C1(NCC3)C(=O)Nc2ccccc21` (configuration not stated) the value was -3%.
In the case of `C=CCc1ccc(OCC(O)COc2ccc(CC=C)cc2OC)c(OC)c1`, the inhibition was 5.2%.
Then `COc1cc2c3c(c1)C1(C(=O)N3C(C)(C)C=C2C)C(C#N)=C(N)Oc2cc(C)oc(=O)c21` (configuration not stated), with 0.4%; and `COc1cc(OC)c2c(C)c(Cl)c(=O)oc2c1`, with 1.9%; and `NC(N)=NC(=O)Cc1c(Cl)cccc1Cl`, with -3.3%.
Then `Cc1ccc(Cl)c(OCCCN(C)Cc2ccccc2)c1`, with 2.8%.
For `CCC(C(=O)OCCN(CC)CC)c1ccccc1` (configuration not stated) the value was 2.4%.
